Screening results (PubChem BioAssay)
CapD inh: blocks the Bacillus anthracis CapD enzyme; purified CapD enzyme, fluorescence intensity read-out; stronger effect = lower value; z-score (no concentration beside the values); hit rate 0.23% among 140,000; AID 492967; in the data active = z-score mostly below about -2.9, no sharp cut-off; inactive = mostly above about -1.9
AID504770: E. coli YBA685 growth inhibition, screen for V. cholerae RctB inhibitors; hit rate 0.27% among 130,000; z-score (concentration not given with the values); AID 504770; E. coli YBA685 rctB-dependent plasmid, OD600 growth, 3 h; stronger effect = lower value; in the data active = z-score below about -2, passing the limit was not always enough
Starred values were filed as active, the others as inactive; x = no result shown; ! = repeats disagree. Compounds with a hit are over-represented: about 0.4% of the library has one in this group of screens.

SMILES	CapD inh	AID504770
O=c1cc(CSc2ncccn2)c2cc3c(cc2o1)CCC3	x	-0.15
O=C(NCCCO)Nc1ccc2nc(-c3ccco3)c(-c3ccco3)nc2c1	-7.3*	1.5
O=c1[nH]c(CN2CCN(S(=O)(=O)c3ccc4c(c3)OCCO4)CC2)nc2ccsc12	x	0.9
CCOc1ccc(C(=O)NC(C(=O)Nc2ccc(S(=O)(=O)N(C)C)cc2)C(C)C)cc1 (centres undefined)	x	-5*
CCCNC(=O)c1c(C)cc(=O)oc1C	-1.6	-0.4
Cc1cc(C)c(C2=NON3N(C(=O)c4ccc(Cl)cc4)c4ccccc4N23)c(C)c1	0.2	x
Cc1ccc(NC(=O)c2ccco2)c(NC(=O)C(C)C)c1	-0.12	-0.7
CN(C)/C=C/C=C1\CCc2ccccc2C1=O	-0.79	-0.9
Cc1ccc(OC(=O)c2ccno2)cc1	-2.9	1.5
CCOc1ccc(NC(=O)c2cn(CC(C)C)c(=O)c3c2c2ccccc2n3C)cc1	-0.095	-2.9*
O=C(c1ccc(N2CCCc3ccccc32)s1)N1CCCC1	24	-2.2*
Cc1cc(C)n(CCCO)c(=O)c1C#N	x	-2.9*
CC(Oc1ccc2ccccc2c1)C(=O)NN1S(=O)(=O)c2ccccc2S1(=O)=O (centres undefined)	-1.2	x
COc1cc(/C=N/N=C(N)N)ccc1OC(=O)c1ccc(C)cc1	0.27	-9.6*
Cc1noc2ncnc(N3CCC(C(=O)N4CCc5ccccc54)CC3)c12	0.55	0.05
CCN(CC)C(=O)Oc1cc(C(F)(F)F)nc(-c2ccc(Cl)cc2)n1	-0.11	2.2
Nc1nc2ccccc2n1Cc1ccc(Cl)c(Cl)c1	-0.15	-4.2*
CCCNC(=O)c1ccc(N2CC3CC(C2)c2cccc(=O)n2C3)c(NS(=O)(=O)c2ccc3c(c2)OCCO3)c1 (centres undefined)	-0.39	-0.7
O=C(NCCN1CCOCC1)c1nc(-c2ccc(Cl)cc2)n2c1CCCCC2	-1.6	-2.6*
CC1CC(OCC(O)C[N+]2(C)CCOCC2)CC(C)(C)C1 (centres undefined)	0.46	0.15
CC(=O)N1CCc2cc(C(=O)CN3CCN(Cc4ccccc4)CC3)ccc21	0.12	0.4
C=C1c2cccc(O)c2C(O)=C2C(=O)[C@]3(O)C(O)=C(C(N)=O)C(=O)[C@@H](N(C)C)[C@@H]3[C@@H](O)[C@H]12	-0.36	-3.4*
COc1ccccc1/C=C1/C(=O)Nc2ccccc21	-2.2	x
CC1c2cccc(O)c2CC2=C(O)C3(O)C(O)=C(C(N)=O)C(=O)C(N(C)C)C3C(O)C21 (centres undefined)	-4.1	-4.1*
CCOc1ccc(/C=C2\SC(=S)N(CCCC(=O)N(CCO)c3ccccc3)C2=O)cc1	-0.84	x
SMILES	CapD inh	AID504770
O=C(NN1S(=O)(=O)c2ccccc2S1(=O)=O)c1ccc(Br)cc1	0.28	-0.1
Clc1ccc(-c2ccn[nH]2)c(Cl)c1	-0.77	2
CCN1C(=O)/C(=C\c2ccco2)C(C(=O)OC)=C1C	-0.87	-0.2
O=C(O)CCCC(=O)Nc1ccccc1Oc1ccccc1	-2*	-0.45
O=c1c2cccnc2nc(SCc2ccccc2F)n1Cc1ccccc1	1	-0.15
O=C(Cc1csc(NC(=O)c2ccco2)n1)NC1CCCCCC1	x	0.3
CC(C)(C)NS(=O)(=O)c1ccc(N2C(=O)CCC2=O)cc1	-0.17	-0.65
NC(=O)c1ccccc1NCC(=O)c1ccc(Cl)cc1	37	-2.2*
COc1cc2c(cc1OC)C(C)N(C(=O)CN1C(=O)CCc3ccccc31)CC2 (centres undefined)	-0.2	-2.9*
N#C/C(C(N)=O)=C(/S)Nc1ccccc1	x	-3.8*
COc1ccc(/C=N/N=C(N)N)cc1OC	0.47	-0.4
O=C(O)c1cc(N2C(=O)/C(=C/c3ccc(-c4ccc(Cl)c(Cl)c4)o3)C=C2c2ccccc2)ccc1O	0.14	x
CCc1nc(CN2CCN(c3ccc(C(F)(F)F)cn3)CC2)c(C)[nH]1	-0.68	-0.75
Cc1ccc(C)n1NC(=O)c1ccco1	0.055	0
Nc1ccccc1SCC(=O)N1CCc2cc(F)ccc21	-0.22	x
C1CN2CN3CCN(CN1C3)C2	-0.22	-2.4*
CC1CN(c2cc(=O)n(-c3ccc(Cl)cc3)c(=O)[nH]2)CC(C)O1 (centres undefined)	-4.1*	0.25
O=C(CN1C(=O)CC(c2ccco2)Sc2ccccc21)c1ccccc1 (centres undefined)	x	-0.4
O=C1CN(/N=C/c2ccc([N+](=O)[O-])o2)C(=O)N1	-0.95	-2.3*
NC(=O)c1ccsc1NC(=O)Cc1ccc(S(=O)(=O)N2CCOCC2)s1	x	-5.4*
N#CSC(C#N)Cc1ccc(Cl)c(Cl)c1 (centres undefined)	-1.9	-4.2*
N#CCN(CC#N)C(=O)c1cccs1	-0.5	1.9
COc1ccc(C(=O)c2nc3ccccc3n2C(C)C)cc1OC	-0.45	-4.6*
COC(=O)/C(C#N)=C1\NC(C)=NC(SC)=C1C#N	-0.86	0.35
CCN1CCN(C(c2cccs2)C(C)NC(=O)C(C)C)CC1 (centres undefined)	-5.4*	-0.05
SMILES	CapD inh	AID504770
O=C(Cn1cc(NC(=O)c2cc(-c3ccc(F)cc3)no2)cn1)NCc1ccco1	1.4	0.05
O=C(Nc1ncnc2sc3c(c12)CCC3)c1ccccc1	-0.29	-0.45
NC(=O)N/N=C/c1ccc(/C=N/NC(N)=O)cc1	0.77	2
CCC(C)NC(=O)c1nn(-c2ccc(OC)cc2)c(=O)c2c1c1ccccc1n2C (centres undefined)	1.1	0.3
COc1cc(C2C(C#N)=C(N)Oc3n[nH]c(-c4ccc(Br)cc4)c32)cc(OC)c1OC(=O)N1CCOCC1 (centres undefined)	-0.14	x
CC(C)CN(CC(C)C)Cn1nc(-c2cccc(S(=O)(=O)N3CCOCC3)c2)oc1=S	x	-1.4
C(=N\n1cnnc1)/c1ccccc1	0.41	-0.15
CC1(C)Cc2c(c(=S)nc(-c3ccccc3)n2CCO)CO1	-5.1*	2.2
Cc1cc(C)nc(OC(Cc2ccc3ccccc3n2)c2ccccc2)n1 (centres undefined)	0.06	x
CN1CCC(=C2c3ccccc3CC(=O)c3sccc32)CC1	-0.29	0.8
O=C(N/N=C/c1ccc([N+](=O)[O-])o1)c1ccc(O)cc1	-0.3	x
O=C(O)CSCC(=O)N1CCN(C(c2ccccc2)c2ccc(Cl)cc2)CC1 (centres undefined)	0.86	x
Cc1c(Cl)sn(-c2ccc(Cl)cc2)c1=O	0.23	-5.8*
O=C1C=CC(=O)N1c1cccc2ccccc12	2.6	-0.6
COc1cc(Br)c(O)c(C=NCc2ccc(OC)c(OC)c2)c1	-0.16	x
O=C(Nc1ccc(-c2nc3ccccc3s2)cc1)C1CCCO1 (centres undefined)	68	1.9
O=C(NCc1cc(C(F)(F)F)cc(C(F)(F)F)c1)c1ccc(-n2cccc2)cc1	0.26	x
O=C(c1cccs1)c1no[n+]([O-])c1C(=O)c1cccs1	-3.5	-6.5*
N#CC1=C(SCc2ccccc2)SC(c2ccccc2O)NC1=O (centres undefined)	0.51	-3.4*
O=C(O)CCC(=O)c1ccc(I)cc1	-0.51	1.5
COc1ccccc1CCOC(=O)NC(Cc1c[nH]c2ccccc12)C(=O)OCc1ccccc1 (centres undefined)	-0.4	x
CCc1ccc(-n2c(=S)sc3c(=O)[nH]c(SCC(=O)O)nc32)cc1	-4.3*	x
CCOC(=O)/C(=N\Nc1cccc(C(F)(F)F)c1)N(C)C1CCS(=O)(=O)C1 (centres undefined)	x	-0.2
CC(=O)Nc1ccc(C(=O)NCc2ccc(C)c(Cl)c2)cc1NC(C)=O	-0.16	x
Cc1ccc(Cl)cc1N1CCN(CCNC(=O)CCc2nnc3n(CC(C)C)c(=O)c4ccccc4n23)CC1	0.36	0.45
CSc1nc2nc(N)nc(N)c2s1	-0.64	-0.2
O=C(c1cccs1)c1cccs1	-0.64	x
CCN(CC)c1ncc2c(=S)[nH]c(=S)[nH]c2n1	-1.5	-0.1
O=C(CSc1n[nH]c(=O)n1C1Cc2ccccc2C1)c1ccc2c(c1)OCCO2	-1.8	1.6
CC(C)(C)Cc1cc(N)on1	x	-2*
